Reference: PubChem BioAssay (NCATS)
Records with an inconclusive call do not appear. Unmarked numbers belong to inactive results. The source made the active and inactive calls. Calls come from the whole dose curve; as a rule, active = well fitted cell-killing curve with a large enough effect; inconclusive = small, poorly fitted or top-dose-only effect, or effect the other way; inactive = no such curve, though single readings can be large or run the other way.

experiment: Quantitative High-Throughput drug screen in 47 multiple myeloma cell lines against the NCATS MIPE library collection: KMM1_JCRB cell viability assay (AID 1918960); settings: KMM1 myeloma viability, CellTiter-Glo ATP luminescence, 48 h; series mostly up to 45.8 µM; viability (% of DMSO): at the top concentration; note: nearly all actives have a fitted effect of over 30% in size
Source text: PI: Beverly A. Mock Ph.D.
Laboratory of Cancer Biology and Genetics,
Center for Cancer Research, National Cancer Institute,
National Institute of Health, Bethesda, Maryland
Drug resistance and disease progression are common in multiple myeloma (MM) patients, underscoring the need for new therapeutic combinations. […] We hypothesized that effective combinations would reduce MYC expression and enhance p16 activity. […] These preclinical data identify potentially useful drug combinations for evaluation in drug-resistant MM and reveal potential mechanisms of combined drug sensitivity.
Described herein is the primary MIPE qHTS used to cherrypick compounds. Validated compounds were then further tested for potential synergistic activiy.
[1] Peat TJ, Gaikwad SM, Dubois W, Gyabaah-Kessie N, Zhang S, Gorjifard S, Phyo Z, Andres M, Hughitt VK, Simpson RM, Miller MA, Girvin AT, Taylor A, Williams D, D'Antonio N, Zhang Y, Rajagopalan A, Flietner E, Wilson K, Zhang X, Shinn P, Klumpp-Thomas C, McKnight C, Itkin Z, Chen L, Kazandijian D, Zhang J, Michalowski AM, Simmons JK, Keats J, Thomas CJ, Mock BA. Drug combinations identified by high-throughput screening promote cell cycle transition and upregulate Smad pathways in myeloma. Cancer Lett. 2023 Aug 1;568:216284. doi: 10.1016/j.canlet.2023.216284. Epub 2023 Jun 24. PMID: 37356470; PMCID: PMC10408729.
SEQUENCE No. (e.g., 1, 2, 3, etc.); […] (e.g., Cells, Incubation, Reagent, etc.); VALUE and DESCRIPTION.
1; Cells; 5 uL; white, solid bottom 1536-well Greiner assay plate.
2; Compounds; 23 nL; Kalypsis pin tool (Wako USA) equipped with a 1536-well pin head to transfer to the assay plates.
3; Incubation; 48 hours; 37C incubation.
4; Reagent;5uL; CellTiter Glo (Promega).
5; Detector; 425V; Luminescence; Viewlux PerkinElmer.
NOTES (numbers refer to Sequence numbers above)
1. The cell-based screening methods employed in this study were like those previously published. Briefly, the corresponding myeloma cell lines were screened in 1,536-well plates with 500 cells, 5-uL per well for inhibition of cell viability (assessed by measuring ATP levels with CellTiterGlo).
2. NCATS MIPE 4.0 library of approved and investigational drugs were added using the Kalypsis pin tool. Wells treated with DMSO only for 100% viability and media only cells for 0% viability were used as controls.
3. The assay plates were covered and incubated for 48 hours in a 37C, 5% CO2 incubator with controlled humidity.
4. After 48 hours, CellTilter-GloTM luminescent substrate mix (Promega) reagent was added to the assay plate and plates we incubated for 5 min at room temperature.
5. Signal was measured as median relative luminescence units on a ViewLux (PerkinElmer) multiplate reader.
[1] Heske CM, Davis MI, Baumgart JT, Wilson K, Gormally MV, Chen L, Zhang X, Ceribelli M, Duveau DY, Guha R, Ferrer M, Arnaldez FI, Ji J, Tran HL, Zhang Y, Mendoza A, Helman LJ, Thomas CJ. Matrix Screen Identifies Synergistic Combination of PARP Inhibitors and Nicotinamide Phosphoribosyltransferase (NAMPT) Inhibitors in Ewing Sarcoma. Clin Cancer Res. 2017 Dec 1;23(23):7301-7311. doi: 10.1158/1078-0432.CCR-17-1121. Epub 2017 Sep 12. PMID: 28899971; PMCID: PMC6636827.
Potency is the fitted concentration of half-maximal effect.

Q: Which “viability (% of DMSO)” value does the source give for Fc1ccc(C(OCCN2CCN(CCCc3ccccc3)CC2)c2ccc(F)cc2)cc1 here?
A: The value was 106%.

Q: With Cn1c(CCCC(=O)O)nc2cc(N(CCCl)CCCl)ccc21 as the compound, how does the “viability (% of DMSO)” value read?
A: The value was 126%.

Q: Which Potency does the source give for C=C(C)[C@H]1Cc2c(ccc3c2O[C@@H]2COc4cc(OC)c(OC)cc4[C@@H]2C3=O)O1 here?
A: The Potency was 235 nM (active).

Q: With Cc1cccc(C)c1NC(=O)CN1CCCC1=O as the compound, how does the “viability (% of DMSO)” value read?
A: Its value is 91.5%.

Q: With CN(C)[C@@H]1C(=O)C(C(N)=O)=C(O)[C@@]2(O)C(=O)C3=C(O)c4c(O)cccc4[C@@](C)(O)[C@H]3C[C@@H]12 as the compound, how does the “viability (% of DMSO)” value read?
A: The value was 98.3%.

Q: Which “viability (% of DMSO)” value does the source give for COc1ccc(C(=O)c2c(C)n(CCN3CCOCC3)c3ccccc23)cc1 here?
A: Its value is 103%.

Q: For Cc1sc2c(c1C)C(c1ccc(Cl)cc1)=N[C@@H](CC(=O)OC(C)(C)C)c1nnc(C)n1-2, which Potency is on record?
A: Its Potency is 66.2 nM (active).

Q: Which Potency does the source give for C[C@@H]1[C@@H](CC(C[C@H]2O[C@@H]3O[C@]4(C)CC[C@@H]5[C@H](C)CC[C@@H]([C@H]2C)[C@@]35OO4)C[S+](=O)([O-])c2ccc(COC(=O)N(C)C)cc2)O[C@@H]2O[C@]3(C)CC[C@H]4[C@H](C)CC[C@@H]1[C@@]24OO3 (some centres undefined) here?
A: Its Potency is 105 nM (active).

Q: With CC1=C2C[C@@H]3[C@@H](CC=C4C[C@@H](O)CC[C@@]43C)[C@@H]2CC[C@]12O[C@H]1C[C@H](C)CN[C@H]1[C@H]2C as the compound, how does the “viability (% of DMSO)” value read?
A: Its value is 121%.

Q: Which “viability (% of DMSO)” value does the source give for O=C1CC[C@@]2(O)[C@H]3Cc4ccc(O)c5c4[C@@]2(CCN3CC2CC2)[C@H]1O5 here?
A: The value was 107%.

Q: Which “viability (% of DMSO)” value does the source give for O=C(O)C(=O)c1cn(Cc2ccccc2)c2ccc(-c3ccc(OC(F)(F)F)cc3)cc12 here?
A: Its value is 108%.

Q: With CNC(=O)c1ccc(N2C(=S)N(c3ccc(C#N)c(C(F)(F)F)c3)C(=O)C23CCC3)cc1F as the compound, how does the Potency read?
A: Its Potency is 16600 nM (active).

Q: For COC[C@H]1OC(=O)c2coc3c2[C@@]1(C)C1=C(C3=O)C2CCC(=O)[C@@]2(C)C[C@H]1OC(C)=O (some centres undefined), which Potency is on record?
A: The Potency was 7430 nM (active).

Q: Which Potency does the source give for N[C@@H](Cc1ccc(N(CCCl)CCCl)cc1)C(=O)O here?
A: The Potency was 13200 nM (active).

Q: Which “viability (% of DMSO)” value does the source give for CCCC(C)(COC(N)=O)COC(=O)NC(C)C (centres undefined) here?
A: The value was 80.8%.

Q: Which Potency does the source give for C[C@@H]1[C@@H](C(=O)C[C@H]2O[C@@H]3O[C@]4(C)CC[C@@H]5[C@H](C)CC[C@@H]([C@H]2C)[C@@]35OO4)O[C@@H]2O[C@]3(C)CC[C@H]4[C@H](C)CC[C@@H]1[C@@]24OO3 here?
A: Its Potency is 46.9 nM (active).

Q: With CN(C)CCN(C)CCc1ccc(Cl)c(Cl)c1 as the compound, how does the “viability (% of DMSO)” value read?
A: The value was 104%.

Q: For CN1CCN(C(=O)O[C@H]2c3nccnc3C(=O)N2c2ccc(Cl)cn2)CC1, which “viability (% of DMSO)” value is on record?
A: Its value is 105%.

Q: Which “viability (% of DMSO)” value does the source give for CC(C)CC(N(C)C)C1(c2ccc(Cl)cc2)CCC1 (centres undefined) here?
A: Its value is 104%.

Q: For CC(O)(CS(=O)(=O)c1ccc(F)cc1)C(=O)Nc1ccc(C#N)c(C(F)(F)F)c1 (centres undefined), which Potency is on record?
A: The Potency was 2640 nM (active).

Q: With CN(C)CCc1ccc(O)cc1 as the compound, how does the “viability (% of DMSO)” value read?
A: Its value is 101%.

Q: For Cn1cc(C2=C(c3cn(C4CCN(Cc5ccccn5)CC4)c4ccccc34)C(=O)NC2=O)c2ccccc21, which Potency is on record?
A: Its Potency is 4180 nM (active).

Q: With NCC1(CC(=O)O)CCCCC1 as the compound, how does the “viability (% of DMSO)” value read?
A: The value was 85.2%.

Q: With COC[C@@H](NC(C)=O)C(=O)NCc1ccccc1 as the compound, how does the “viability (% of DMSO)” value read?
A: The value was 106%.
